Results from the supplement of paper PMC6522484.
± gives the standard deviation of the averaged measurements.

How the values were obtained:
DLD1 [1] = test: cell viability (CellTiter-Glo) relative to plate median (fraction of plate median); higher = more viable cells; conditions: 5 µM; treatment time 24 h; reporter: 7TFP
How it was run: (§1)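 For this screen, colorectal cancer cell lines carrying stable lentiviral TCF/Wnt firefly luciferase reporters, either 7TFP or TCF4/Wnt, were seeded into 384-well plates. A day's wait of 24 h preceded addition of library compounds at a final 5 µM, which stayed on the cells for 24 h. Firefly luciferase or CellTiterGlo luminescence, read on parallel plates, was normalised to the plate median per well, and the reported value is the mean of two independent replicates.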

HCT116 = test: as above; conditions: 5 µM; treatment time 24 h; reporter: TCF4/Wnt
How it was run: as §1

SW480 [2] = test: as above; conditions: 5 µM; treatment time 24 h; reporter: 7TFP
How it was run: as §1

DLD1 [3] = test: TCF/Wnt firefly luciferase reporter signal relative to plate median (fraction of plate median); higher = higher Wnt reporter signal; conditions: 5 µM; treatment time 24 h; reporter: 7TFP
How it was run: as §1

SW480 [4] = test: as above; conditions: 5 µM; treatment time 24 h; reporter: 7TFP
How it was run: as §1

Structure (SMILES)	cell viability (DLD1 [1])	cell viability (HCT116)	cell viability (SW480 [2])	TCF/Wnt firefly luciferase reporter signal (DLD1 [3])	TCF/Wnt firefly luciferase reporter signal (SW480 [4])
CC1CC2C3CCC4=CC(=O)C=CC4(C)C3(F)C(O)CC2(C)C1C(=O)CO (stereo not given)	0.954 ± 0.033	0.895 ± 0.043	0.939 ± 0.026	1.05	1.04 ± 0.057
C[C@H]1COc2c(N3CCN(C)CC3)c(F)cc3c(=O)c(C(=O)O)cn1c23	0.891 ± 0.025	0.966 ± 0.04	0.984 ± 0.023	0.996 ± 0.049	1.04 ± 0.093
C[C@@H]1CC[C@@]23CCC4(C)[C@@](C=CC5[C@@]6(C)CC[C@H](O)C(C)(C)C6CC[C@]54C)(OC2=O)C3[C@H]1C (stereo not given in full)	1.025 ± 0.0071	1.04 ± 0.028	0.993 ± 0.0042	1.06 ± 0.18	0.994 ± 0.023
CC(=O)O[C@@H]1C2=C(C)C=C(O2)[C@H]2O[C@]2(C)C[C@H]2C=C(C(=O)O2)[C@H](OC(C)=O)CC1[C@@]1(C)CO1 (stereo not given in full) [bipinnatin H]	1.1 ± 0.13	1.08 ± 0.17	0.984 ± 0.023	0.897 ± 0.16	0.7915 ± 0.0021
Cn1c(=O)c2c(ncn2C)n(C)c1=O	0.899 ± 0.05	0.953 ± 0.081	0.952 ± 0.0014	0.981 ± 0.11	1.01 ± 0.04
CCN(CC)CCOC(=O)C(Cc1cccc2ccccc12)CC1CCCO1 (stereo not given)	1.095 ± 0.0071	1.02 ± 0.034	1.02 ± 0.033	0.874 ± 0.072	1.22 ± 0.37
COc1ccc(-c2oc3c(CC=C(C)C)c(O[C@@H]4O[C@H](CO)[C@@H](O)[C@H](O)[C@H]4O)cc(O)c3c(=O)c2O[C@@H]2O[C@@H](C)[C@H](O)[C@@H](O)[C@H]2O)cc1	1.03 ± 0.014	1.1 ± 0.085	0.957 ± 0.048	0.977 ± 0.1	0.974 ± 0.03
Nc1c2c(nc3ccccc13)CCCC2	1.04	0.997 ± 0.018	0.946 ± 0.014	0.999 ± 0.016	0.943 ± 0.015
CC1=C(CCC(=O)O)c2cc3nc(cc4[nH]c(cc5[nH]c(cc1n2)c(C)c5C(C)O)c(C)c4C(C)O)C(C)=C3CCC(=O)O (stereo not given)	1.01 ± 0.015	0.909 ± 0.11	0.964 ± 0.0099	1.01 ± 0.13	1.02 ± 0.16
CN(C/C=C/C#CC(C)(C)C)Cc1cccc2ccccc12	1.04 ± 0.18	1.04 ± 0.014	1.03 ± 0.035	1.21 ± 0.042	1.07 ± 0.2
CCC(CCC(C)C1CCC2C3CCC4CC(O)CCC4(C)C3CCC12C)C(C)C (stereo not given)	1.11 ± 0.057	1.06 ± 0.021	1.06 ± 0.021	1.23 ± 0.078	1.01 ± 0.015
CC(C)C1=CC2=CC[C@@H]3[C@](C)(CCC[C@@]3(C)C(=O)O)[C@H]2CC1	0.967 ± 0.09	0.97 ± 0.013	0.897 ± 0.012	1.1 ± 0.11	0.912 ± 0.09
COc1cc2nc(N(C)CCCNC(=O)C3CCCO3)nc(N)c2cc1OC (stereo not given)	1.01 ± 0.12	0.973 ± 0.053	0.985 ± 0.035	0.972 ± 0.069	0.905 ± 0.053
CC1=CCCC(C)=CCC(C)(C)C=CC1 [HUMULENE (alpha)]	0.978 ± 0.013	1.01 ± 0.027	0.965 ± 0.021	1.04	1.15 ± 0.13
O=C1c2ccccc2C(=O)C1c1ccccc1	1.02	1.02 ± 0.048	1.02	1.12 ± 0.014	1.15 ± 0.071
CC12CCCC(O)(C1)C1CC(C)(C)C1CC2 (stereo not drawn) [beta-CARYOPHYLLENE ALCOHOL]	0.91 ± 0.072	1.12 ± 0.14	1 ± 0.04	1.1 ± 0.028	1.04 ± 0.028
COc1cc([S+](C)[O-])ccc1-c1nc2cccnc2[nH]1 (stereo not given)	0.968 ± 0.028	0.979 ± 0.058	0.953 ± 0.025	0.907 ± 0.22	0.794 ± 0.057
COc1ccc([C@@H]2CC(=O)c3c(O)cc(O)cc3O2)cc1O	1.01 ± 0.014	0.93 ± 0.052	0.9885 ± 0.0092	1.02 ± 0.11	0.982 ± 0.04
CN(CCOc1ccc(CC2SC(=O)NC2=O)cc1)c1ccccn1 (stereo not given)	0.935 ± 0.03	0.894 ± 0.044	0.949 ± 0.04	0.899 ± 0.09	0.906 ± 0.15
COC1C(OC(C)=O)C(C)OC(OC2C(Oc3cccc4c(OC(C)=O)c5c(=O)oc6ccc(C)c7c(=O)oc(c34)c5c67)OC(C)C(OC(C)=O)C2OC(C)=O)C1OC(C)=O (stereo not given) [Chartreusin-pentaacetate]	0.99 ± 0.028	1.04 ± 0.14	0.932 ± 0.03	1.095 ± 0.0071	1.1 ± 0.11
CC(C)C[C@H]1NC(=O)[C@@H](NC(=O)c2ncccc2O)[C@@H](C)OC(=O)[C@H](c2ccccc2)N(C)C(=O)[C@H](C)NC(=O)[C@H]([C@@H](C)C(C)C)N(C)C(=O)CN(C)C(=O)[C@H]2C[C@@H](O)CN2C1=O [Viridogrisein]	1.04 ± 0.11	0.954 ± 0.066	0.971 ± 0.11	1.12 ± 0.021	0.999 ± 0.073
CC(=O)[C@H]1CC[C@H]2[C@@H]3CC=C4C[C@@H](OC(=O)CCC(=O)O)CC[C@]4(C)[C@H]3CC[C@]12C	1.02 ± 0.021	1.01 ± 0.018	0.975 ± 0.033	0.97 ± 0.03	1.1 ± 0.028
C/C=C/C1=CC(=O)[C@@H](O)[C@@H]1O [Terrein]	0.964 ± 0.066	1.03 ± 0.014	0.986 ± 0.011	1.25 ± 0.085	1.1 ± 0.11
O=C(c1ccccc1)c1ccc2n1CCC2C(=O)O (stereo not given)	1.03 ± 0.095	0.929 ± 0.16	1 ± 0.023	0.911 ± 0.066	0.924 ± 0.021
CC1(C)S[C@@H]2[C@H](NC(=O)COc3ccccc3)C(=O)N2[C@H]1C(=O)O	1.09 ± 0.021	1.05	1.01 ± 0.023	1.1 ± 0.028	1.08 ± 0.05
C=C1C(=O)O[C@H]2C[C@@H]1C(OC(C)=O)C/C(C)=C/CC/C(C)=C/CC[C@@]2(C)O (stereo not given in full)	0.888 ± 0.067	0.999 ± 0.058	1.06 ± 0.014	0.885 ± 0.13	0.892 ± 0.0092
CCOC(=O)CCC(=O)O[C@H]1[C@H](O[C@@H]2[C@@H](C)[C@H](O[C@H]3C[C@@](C)(OC)[C@@H](O)[C@H](C)O3)[C@@H](C)C(=O)O[C@H](CC)[C@@](C)(O)[C@H](O)[C@@H](C)C(=O)[C@H](C)C[C@@]2(C)O)O[C@H](C)C[C@@H]1N(C)C	1.065 ± 0.0071	1.01 ± 0.096	1.01 ± 0.021	1.005 ± 0.0071	0.94 ± 0.025
CCCC(=O)O[C@]1(C(=O)CO)CC[C@H]2[C@@H]3CCC4=CC(=O)CC[C@]4(C)[C@H]3[C@@H](O)C[C@@]21C	0.965 ± 0.03	0.958 ± 0.16	1.02	0.895 ± 0.016	0.956 ± 0.0057
Nc1ccccc1C(=O)CC(N)C(=O)O (stereo not given)	1.01	1.05 ± 0.1	0.994 ± 0.023	1.31 ± 0.05	1.08 ± 0.014
